Screen size: about 69,000 compounds; about 8,600 (12%) showed an effect of 50% or more. This is one part of a sample in which strong results are shown more often than they occur.
Each compound was assayed on Plasmodium berghei (assay: Screen against P. berghei liver stage (PbLuc), transformed with Luciferase, at 10uM). Conditions: tested at 10 uM.
Assay type: functional, HepG2
With Cc1nc(O)cc([C@@H]2CN(S(=O)(=O)N(C)C)C[C@H]2c2ccccc2F)n1 the INHIBITION was -6.15%.
Compound COc1cc(N2CC[C@@H]3O[C@H](C(=O)NCC4CC4)C[C@@H]32)ncn1 has an INHIBITION of -22.1%.
With COc1cc(C)nc(N2CCN(C(=O)CN(C)C(C)C)CC2)n1 the INHIBITION was 59.9%.
NC(=O)C1CCCN1Cc1nccn1CC(F)(F)F (stereo not given) gave an INHIBITION of 30.9%.
With Cc1nc(C)n(CC2CCCN(CCC(=O)N3CCOCC3)C2)n1 (stereo not given) the INHIBITION was -2.19%.
Work on O=C(CCC(=O)N1CCNC(=O)C1c1cccc(F)c1)NC1CCCC1 (stereo not given) yielded an INHIBITION of 55.5%.
COc1ccc(OCc2cc(C(=O)N3CCN[C@H](C)C3)n[nH]2)c(Cl)c1 gave an INHIBITION of 65.1%.
Work on CS(=O)(=O)N1CCOC2(CCCN(c3cnccn3)C2)C1 (stereo not given) yielded an INHIBITION of -14%.
In the case of CCn1ccnc1CNc1nccc(-c2cn(C)nc2C)n1, the INHIBITION is reported as -67.9%.
With O=C(CC1=CSC2=NCCN12)N1CCCC(CCc2cccc(F)c2)C1 (stereo not given) the INHIBITION was 68.5%.
Cc1cnn(CCC(=O)N2CCCC(c3noc(C)n3)C2)c1 (stereo not given) was tested, and the INHIBITION was -4.16%.
Compound Cc1noc(CN2CCC(c3ccnn3CCO)CC2)n1 has an INHIBITION of 49.6%.
N#Cc1ccccc1OCCN1CCC(C(=O)N2CCOCC2)CC1 showed an INHIBITION of 70.3%.
In the case of O=C(c1nc2c(o1)CN(CC1CC1)C2)N1CCCC1, the INHIBITION is reported as 18.5%.
N#Cc1ccc(OCCn2cccn2)cc1 gave an INHIBITION of 15.7%.
Work on CC1=C(C#N)C(=O)N(C)C(=O)/C1=C\C1=Cc2ccccc2OC1 yielded an INHIBITION of 92.5%.
Cc1cc(C)cc(OCC(=O)NC2CCN(S(C)(=O)=O)CC2)c1 was tested, and the INHIBITION was 33%.
Cc1nc(C)n(CC2CN(Cc3cscn3)CCO2)n1 (stereo not given) was tested, and the INHIBITION was 21.935%.
In the case of O=C(Cc1ccc(F)cc1Cl)N[C@@H]1CCNC[C@H]1O, the INHIBITION is reported as 4.59%.
Compound O=C(NC1CCCC1)c1ccnc(C2CCNCC2)c1 has an INHIBITION of -11.3%.
Work on COCCN(Cc1cnn(C)c1)C(=O)C1CCC(=O)N(C2CCCC2)C1 (stereo not given) yielded an INHIBITION of 20.3%.
With CCn1nc(C)c2nc(C(C)C)nc(NC)c21 the INHIBITION was 16.8%.
With COc1ccc(C(C)Nc2ncc(C(N)=O)cc2Cl)cc1F (stereo not given) the INHIBITION was -138%.
Compound CCc1cnc2c(c1Nc1ccc3c(c1)OCO3)c(=O)n(C)c(=O)n2C has an INHIBITION of 4.35%.
With Cc1ccc(CN2CCOC3(COCCN(S(C)(=O)=O)C3)C2)o1 (stereo not given) the INHIBITION was 15.4%.
Cc1ccc(C2(CN3CCN(Cc4cnc(C)n4C)CC3)CC2)cc1 gave an INHIBITION of 12.8%.
For CNc1cc2c(nn1)CCN(C(=O)c1cccc3c1OCO3)C2, the INHIBITION was -13.3%.
Work on O=C(c1ccc(-c2ccc(O)nc2)s1)N1CCSCC1 yielded an INHIBITION of 3.295%.
c1cnc(N2CCCC3(CCN(Cc4ccncc4)C3)C2)nc1 (stereo not given) showed an INHIBITION of 42.6%.
Work on CCN(Cc1ccncc1)C1CCCN(Cc2ccc(F)cc2OC)C1 (stereo not given) yielded an INHIBITION of 25.5%.
Work on Nc1ncc(-c2ccc(F)cc2)c(C2CCCNC2)n1 (stereo not given) yielded an INHIBITION of 28.3%.
Nc1c(Cl)cnn1C1CCN(Cc2ccccc2)C1 (stereo not given) was tested, and the INHIBITION was 37.7%.
Work on Cn1cccc1C(=O)N1CCn2cc(CN3CCCC3)nc2C1 yielded an INHIBITION of 52%.
Compound c1nc2c(c(N3CCCC(Cn4cncn4)C3)n1)CCC2 (stereo not given) has an INHIBITION of 29.2%.
In the case of CC(C)CNc1nnc(SC(C(=O)NCc2cccnc2)C(C)C)s1 (stereo not given), the INHIBITION is reported as -11.3%.
With O=C(NCCNc1ccc(C(F)(F)F)cn1)c1cncc(Br)c1 the INHIBITION was 26.1%.
In the case of CN1CC(C(=O)NCCc2ccc(Br)cc2F)CC1=O (stereo not given), the INHIBITION is reported as -57%.
Compound CN1C(=O)[C@@H]2CC[C@H]1CN(S(=O)(=O)c1ccc(Cl)cc1Cl)C2 has an INHIBITION of 24.3%.
With CNCc1n[nH]c(=O)n1CC1CCCCC1 the INHIBITION was 23.9%.
In the case of O=C(C[S+]([O-])Cc1ccc(F)cc1Cl)N1CCc2sccc2C1 (stereo not given), the INHIBITION is reported as -3.96%.
For CN1CCCN(C(=O)c2cnsn2)c2cc(F)ccc21, the INHIBITION was 7.77%.
CC(C)Cc1nc(CN2CCC(NC(=O)c3cccs3)CC2)no1 gave an INHIBITION of 24.2%.
Work on COCCN1C(=O)CCC12CCN(C(=O)CNC(C)=O)CC2 yielded an INHIBITION of -49.2%.
In the case of Cc1noc(-c2ccc(N3CCCC(C(=O)O)C3)nc2)n1 (stereo not given), the INHIBITION is reported as -19.2%.
CCOc1cncc(NCCc2nnc3ccccn23)n1 gave an INHIBITION of 43.4%.
Work on Cc1nc(N2CCCC(OCc3ccccn3)C2)c2c(C)noc2n1 (stereo not given) yielded an INHIBITION of -4.21%.
In the case of Cc1cc(C)n(CC2CCCN2C(=O)c2ccc3[nH]c(=O)[nH]c3c2)n1 (stereo not given), the INHIBITION is reported as 16.3%.
O[C@H]1CCN(CCCOc2ccccc2F)C[C@@]12CCCO2 gave an INHIBITION of 33.85%.
For Cc1cc(CN2CC[C@H]3C[C@@H](c4nccs4)O[C@@H]3C2)no1, the INHIBITION was 57.9%.
Compound COc1ccc(C)cc1C(C)NCc1cnnn1C (stereo not given) has an INHIBITION of 0.818%.
In the case of CN(Cc1cccnc1)C[C@H]1OC[C@@H]2CCN(c3ncccn3)C[C@@H]21, the INHIBITION is reported as 14%.
CN(C)C(=O)COCC1CN(Cc2ccoc2)Cc2nnn(C)c21 (stereo not given) showed an INHIBITION of -3.24%.
In the case of NC(=O)C1CCN(c2nc3nccc(-c4cccnc4)c3c(=O)[nH]2)CC1, the INHIBITION is reported as 47.4%.
In the case of CC(Nc1cccc(CN2CCOC2=O)c1)C(=O)Nc1cccc(F)c1 (stereo not given), the INHIBITION is reported as 28.15%.
Cc1nc2c(cc1C(=O)O)CCN(CC1CC1)CC2 gave an INHIBITION of 74.9%.
With N#CC(NC(=O)CCCOc1cccnc1)c1ccc(F)cc1F (stereo not given) the INHIBITION was 66.9%.
Compound Cc1ccnc(NCc2ccccc2N2CCOCC2)n1 has an INHIBITION of 46.3%.
CCc1ccccc1OCCNCCc1c[nH]cn1 gave an INHIBITION of 51.3%.
CCCC(=O)N1CCC(c2ncc3c(n2)CCNC3)CC1 showed an INHIBITION of -28.6%.
Work on CCN(CC)C(=O)CNC(=O)c1ccc(-c2ccsc2)nc1C yielded an INHIBITION of 34.5%.
Cc1csc2c(N3CCC(NCCc4ccnn4C)CC3)ncnc12 was tested, and the INHIBITION was 53.6%.
In the case of CSc1ccccc1NC(=O)C1CN(C(=O)c2ccc3c(c2)OCO3)C1, the INHIBITION is reported as 12.7%.
Compound CCNc1ncnc2c1CN(C1CCCNCC1)C(=O)CN2C (stereo not given) has an INHIBITION of 40%.
Compound O=C(NC1CC1)C1(Cc2ccccc2-c2ccncc2)CCOCC1 has an INHIBITION of 76.1%.
For COCCNC(=O)Nc1ccc(-n2cncn2)c(C(F)(F)F)c1, the INHIBITION was 21.8%.
In the case of CC(C)(C)OC(=O)N1CCC(C(=O)NCCNc2ncccn2)CC1, the INHIBITION is reported as -33.9%.
CC(C)S(=O)(=O)N1CCC(c2[nH]ncc2S(C)(=O)=O)C1 (stereo not given) showed an INHIBITION of 37.6%.
CC(OCC1CC1)C(=O)N1CCCN(Cc2cnn(C)c2)CC1 (stereo not given) showed an INHIBITION of 60.5%.
For CS(=O)(=O)CCn1ccc(NC(=O)Cc2ccccc2Cl)n1, the INHIBITION was 25.2%.
c1cncc(-c2nnn3c2COCC(CNCC2CCOCC2)C3)c1 (stereo not given) gave an INHIBITION of 41.6%.

From ChEMBL document CHEMBL4513216, “Probing the Open Global Health Chemical Diversity Library for Multistage-Active Starting Points for Next-Generation Antimalarials” (ACS Infect Dis, 2020)
